# Test results: PubChem BioAssay (NCATS)
# Inconclusive results are not listed. Calls of active or inactive are those of the source. The call rests on the fitted dose curve; in most records, active means well fitted curve in the direction sought with a large enough effect; inconclusive means small, poorly fitted or top-dose-only effect, or another doubt; inactive means no such curve, though single readings can be large; an effect the other way counts as inactive or inconclusive.
# Test system: not listed separately
# Assay: Cytometric Cell-Based qHTS for Inhibitors of the mTORC1 Signaling Pathway in MEF (Tsc2-/-, p53-/-) Cells (AID 2660);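 further: Tsc2 and p53 null MEFs carrying empty vector with compound for 24 h; percent of cells above a phospho-rpS6 to PI ratio cutoff in each well; plate controls were DMSO for no effect and rapamycin for full effect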
# Details: mTORC1 pathway cytometry; series mostly up to 38.3 µM; activity change, negative = inhibition: at the top concentration
# Summary of the method: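 Percent of cells positive for normalized phospho-S6 staining is reported, with the cutoff set from rapamycin (7.5 nM) versus DMSO wells. Tsc2-/-, p53-/- MEFs received compound for 24 hrs.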
SMILES,"activity change, negative = inhibition",outcome
CC(=O)N[C@@H](CS)C(=O)O,-8.15% (inactive),
COC(=O)[C@@H]1[C@H]2C[C@H]3c4[nH]c5ccccc5c4CCN3C[C@@H]2CC[C@@H]1O,12.7% (inactive),
CCCNC(=O)NS(=O)(=O)c1ccc(Cl)cc1,18.3% (inactive),
CC(=O)c1ccc(S(=O)(=O)NC(=O)NC2CCCCC2)cc1,-2.56% (inactive),
Clc1ccc(Cn2c(CN3CCCC3)nc3ccccc32)cc1,-0.234% (inactive),
O=C(O)CCc1nc(-c2ccccc2)c(-c2ccccc2)o1,-0.253% (inactive),
CC(C)NCC(O)COc1cccc2[nH]ccc12 (stereo not drawn),11.1% (inactive),
O=C1NCC2(CCN(CCc3ccccc3)CC2)O1,-0.485% (inactive),
CC(=O)CCCCn1c(=O)c2c(ncn2C)n(C)c1=O,-5.09% (inactive),
CN(C)CCC(c1ccccc1)c1ccccn1 (stereo not drawn),-1.2% (inactive),
CC(C)OC(=O)C(C)(C)Oc1ccc(C(=O)c2ccc(Cl)cc2)cc1,1.11% (inactive),
O=c1c(-c2ccc(O)cc2)coc2cc(O)ccc12,0.101% (inactive),
CCN(CC)C(=O)c1ccc(O)c(OC)c1,6.9% (inactive),
CCN1CCC[C@H]1CNC(=O)c1cc(S(N)(=O)=O)ccc1OC,0.804% (inactive),
NC(N)=Nc1nc(CSCC/C(N)=N/S(N)(=O)=O)cs1,3.89% (inactive),
Cc1cccc(C)c1OCC(C)N (stereo not drawn),3.48% (inactive),
O=C1NC(=O)C(c2ccccc2)(c2ccccc2)N1,-0.125% (inactive),
C[N+](C)(C)CCCCCC[N+](C)(C)C,,inactive
CCN(CC)CCOC(=O)c1ccc(N)cc1,-0.71% (inactive),
NCCS,-0.562% (inactive),
COc1ccccc1N1CCN(CCCNc2cc(=O)n(C)c(=O)n2C)CC1,10.9% (inactive),
CCCCC1C(=O)N(c2ccccc2)N(c2ccccc2)C1=O,12.6% (inactive),

# Test system: not listed separately
# Assay: High Content Imaging Cell-Based qHTS for Inhibitors of the mTORC1 Signaling Pathway in MEF (Tsc2-/-, p53-/-) Cells (AID 2666);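 further: percent of cells scored positive for phospho-rpS6 Ser235/236 immunostaining by imaging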
# Details: series mostly up to 38.3 µM
# Summary of the method: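 Cells were plated, dosed with compound after 24 hrs, and incubated another 24 hrs at 37 degree Celsius. Fixed cells were immunostained for phospho-rpS6 Ser235/236 and counterstained, and the normalized signal was scored as % active cells against rapamycin and DMSO controls.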
SMILES,outcome,Potency
CC(=O)N[C@@H](CS)C(=O)O,inactive,
COC(=O)[C@@H]1[C@H]2C[C@H]3c4[nH]c5ccccc5c4CCN3C[C@@H]2CC[C@@H]1O,inactive,
CCCNC(=O)NS(=O)(=O)c1ccc(Cl)cc1,inactive,
CC(=O)c1ccc(S(=O)(=O)NC(=O)NC2CCCCC2)cc1,inactive,
Clc1ccc(Cn2c(CN3CCCC3)nc3ccccc32)cc1,inactive,
O=C(O)CCc1nc(-c2ccccc2)c(-c2ccccc2)o1,inactive,
CC(C)NCC(O)COc1cccc2[nH]ccc12 (stereo not drawn),inactive,
O=C1NCC2(CCN(CCc3ccccc3)CC2)O1,inactive,
CC(=O)CCCCn1c(=O)c2c(ncn2C)n(C)c1=O,inactive,
CN(C)CCC(c1ccccc1)c1ccccn1 (stereo not drawn),inactive,
CC(C)OC(=O)C(C)(C)Oc1ccc(C(=O)c2ccc(Cl)cc2)cc1,inactive,
O=c1c(-c2ccc(O)cc2)coc2cc(O)ccc12,inactive,
CCN(CC)C(=O)c1ccc(O)c(OC)c1,inactive,
CCN1CCC[C@H]1CNC(=O)c1cc(S(N)(=O)=O)ccc1OC,inactive,
NC(N)=Nc1nc(CSCC/C(N)=N/S(N)(=O)=O)cs1,inactive,
Cc1cccc(C)c1OCC(C)N (stereo not drawn),inactive,
O=C1NC(=O)C(c2ccccc2)(c2ccccc2)N1,inactive,
C[N+](C)(C)CCCCCC[N+](C)(C)C,,inactive
CCN(CC)CCOC(=O)c1ccc(N)cc1,inactive,
NCCS,inactive,
COc1ccccc1N1CCN(CCCNc2cc(=O)n(C)c(=O)n2C)CC1,inactive,
CCCCC1C(=O)N(c2ccccc2)N(c2ccccc2)C1=O,inactive,

# Test system: not listed separately
# Assay: Validation screen for small molecules that induce DNA re-replication in MCF 10A normal breast cells (AID 463097); further: 0% is about no effect; nearly all actives have a fitted effect of over 60% in size
# Details: MCF 10A cells, DNA re-replication phenotype imaging; series mostly up to 46.1 µM; re-replication induction: at the top concentration
# Summary of the method: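 Image-based qHTS: normal breast cells are incubated with compound for 48 hr, stained with Hoechst, and scanned for total nuclear fluorescence. Compounds raising the fraction of nuclei with elevated DNA content count as re-replication inducers.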
SMILES,re-replication induction,Potency
CC(=O)N[C@@H](CS)C(=O)O,-1.28% (inactive),
COC(=O)[C@@H]1[C@H]2C[C@H]3c4[nH]c5ccccc5c4CCN3C[C@@H]2CC[C@@H]1O,12.8% (inactive),
CCCNC(=O)NS(=O)(=O)c1ccc(Cl)cc1,-8.5% (inactive),
CC(=O)c1ccc(S(=O)(=O)NC(=O)NC2CCCCC2)cc1,-2.83% (inactive),
Clc1ccc(Cn2c(CN3CCCC3)nc3ccccc32)cc1,4.65% (inactive),
O=C(O)CCc1nc(-c2ccccc2)c(-c2ccccc2)o1,4.66% (inactive),
CC(C)NCC(O)COc1cccc2[nH]ccc12 (stereo not drawn),-0.934% (inactive),
O=C1NCC2(CCN(CCc3ccccc3)CC2)O1,4.27% (inactive),
CC(=O)CCCCn1c(=O)c2c(ncn2C)n(C)c1=O,4.14% (inactive),
CN(C)CCC(c1ccccc1)c1ccccn1 (stereo not drawn),-0.846% (inactive),
CC(C)OC(=O)C(C)(C)Oc1ccc(C(=O)c2ccc(Cl)cc2)cc1,26% (inactive),
O=c1c(-c2ccc(O)cc2)coc2cc(O)ccc12,5.42% (inactive),
CCN(CC)C(=O)c1ccc(O)c(OC)c1,-0.615% (inactive),
CCN1CCC[C@H]1CNC(=O)c1cc(S(N)(=O)=O)ccc1OC,-7.62% (inactive),
NC(N)=Nc1nc(CSCC/C(N)=N/S(N)(=O)=O)cs1,-4.02% (inactive),
Cc1cccc(C)c1OCC(C)N (stereo not drawn),1.26% (inactive),
O=C1NC(=O)C(c2ccccc2)(c2ccccc2)N1,2.04% (inactive),
C[N+](C)(C)CCCCCC[N+](C)(C)C,,inactive
CCN(CC)CCOC(=O)c1ccc(N)cc1,3.32% (inactive),
NCCS,-1.83% (inactive),
COc1ccccc1N1CCN(CCCNc2cc(=O)n(C)c(=O)n2C)CC1,5.75% (inactive),
CCCCC1C(=O)N(c2ccccc2)N(c2ccccc2)C1=O,5.82% (inactive),

# Target: Ubiquitin carboxyl-terminal hydrolase 2 (Homo sapiens) (UniProt O75604)
# Assay: qHTS Validation Assay for Inhibitors of Ubiquitin-specific Protease USP2a Using CHOP2 as the Reporter (AID 463106);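 further: plate controls were DMSO for no effect and full inhibition by NEM for full effect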
# Details: USP2a cleavage of CHOP2 reporter, enzymatic; series mostly up to 38.3 µM; activity, negative = inhibition: at the top concentration
# Summary of the method: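 10nM USP2 core + cpd, 30min RT; add 25nM Ub-CHOP2/25nM substrate; 60min RT; FI 485/531nm. Buffer Tris pH 8.0, CaCl2, BME, CHAPS. Norm. to NEM = 100% inhibition; time-zero read flags fluorescent artifacts.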
# Ubiquitin carboxyl-terminal hydrolase 2 (Homo sapiens), sequence (O75604 whole entry, looked up): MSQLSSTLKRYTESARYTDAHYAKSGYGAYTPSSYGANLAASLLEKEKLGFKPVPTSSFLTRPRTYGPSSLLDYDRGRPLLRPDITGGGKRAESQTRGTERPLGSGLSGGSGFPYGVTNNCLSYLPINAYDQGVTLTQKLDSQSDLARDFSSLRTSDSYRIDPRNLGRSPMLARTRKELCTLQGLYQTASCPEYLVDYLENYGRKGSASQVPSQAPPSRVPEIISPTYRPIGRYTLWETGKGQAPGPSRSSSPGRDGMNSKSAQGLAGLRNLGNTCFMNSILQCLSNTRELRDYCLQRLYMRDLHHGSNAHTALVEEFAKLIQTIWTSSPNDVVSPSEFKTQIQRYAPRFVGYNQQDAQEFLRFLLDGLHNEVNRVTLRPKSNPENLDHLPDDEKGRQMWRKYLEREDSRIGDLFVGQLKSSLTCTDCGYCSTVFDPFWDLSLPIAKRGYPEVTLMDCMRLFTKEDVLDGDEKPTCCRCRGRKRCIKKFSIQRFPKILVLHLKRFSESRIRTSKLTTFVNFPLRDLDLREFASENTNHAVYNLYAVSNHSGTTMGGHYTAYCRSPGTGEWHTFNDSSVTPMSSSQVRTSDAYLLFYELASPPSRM
SMILES,"activity, negative = inhibition",outcome
CC(=O)N[C@@H](CS)C(=O)O,-2.52% (inactive),
COC(=O)[C@@H]1[C@H]2C[C@H]3c4[nH]c5ccccc5c4CCN3C[C@@H]2CC[C@@H]1O,-3.33% (inactive),
CCCNC(=O)NS(=O)(=O)c1ccc(Cl)cc1,1.27% (inactive),
CC(=O)c1ccc(S(=O)(=O)NC(=O)NC2CCCCC2)cc1,-5.65% (inactive),
Clc1ccc(Cn2c(CN3CCCC3)nc3ccccc32)cc1,-0.86% (inactive),
O=C(O)CCc1nc(-c2ccccc2)c(-c2ccccc2)o1,1.38% (inactive),
CC(C)NCC(O)COc1cccc2[nH]ccc12 (stereo not drawn),1.28% (inactive),
O=C1NCC2(CCN(CCc3ccccc3)CC2)O1,1.28% (inactive),
CC(=O)CCCCn1c(=O)c2c(ncn2C)n(C)c1=O,-0.587% (inactive),
CN(C)CCC(c1ccccc1)c1ccccn1 (stereo not drawn),0.918% (inactive),
CC(C)OC(=O)C(C)(C)Oc1ccc(C(=O)c2ccc(Cl)cc2)cc1,1.49% (inactive),
O=c1c(-c2ccc(O)cc2)coc2cc(O)ccc12,2.87% (inactive),
CCN(CC)C(=O)c1ccc(O)c(OC)c1,1.7% (inactive),
CCN1CCC[C@H]1CNC(=O)c1cc(S(N)(=O)=O)ccc1OC,-1.16% (inactive),
NC(N)=Nc1nc(CSCC/C(N)=N/S(N)(=O)=O)cs1,2.5% (inactive),
Cc1cccc(C)c1OCC(C)N (stereo not drawn),-0.515% (inactive),
O=C1NC(=O)C(c2ccccc2)(c2ccccc2)N1,0.736% (inactive),
C[N+](C)(C)CCCCCC[N+](C)(C)C,,inactive
CCN(CC)CCOC(=O)c1ccc(N)cc1,-0.546% (inactive),
NCCS,-0.0393% (inactive),
COc1ccccc1N1CCN(CCCNc2cc(=O)n(C)c(=O)n2C)CC1,2.06% (inactive),
CCCCC1C(=O)N(c2ccccc2)N(c2ccccc2)C1=O,4.84% (inactive),
